Source: PubChem
CYP2C19 act: human CYP2C19 activators, primary screen, biochemical, luminescence | 96,000 tested, under 10 active | activation factor at 5 µM | recombinant CYP2C19, luciferin-H EGE luminescence; active compounds read high; 0 = fully inhibited enzyme, 1 = untreated enzyme | Cytochrome P450 2C19 (Homo sapiens), P33261 | AID 1025, 2008;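 active = activation factor of at least 2 at 5 µM in the primary screen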
Target sequence (P33261 whole entry, looked up): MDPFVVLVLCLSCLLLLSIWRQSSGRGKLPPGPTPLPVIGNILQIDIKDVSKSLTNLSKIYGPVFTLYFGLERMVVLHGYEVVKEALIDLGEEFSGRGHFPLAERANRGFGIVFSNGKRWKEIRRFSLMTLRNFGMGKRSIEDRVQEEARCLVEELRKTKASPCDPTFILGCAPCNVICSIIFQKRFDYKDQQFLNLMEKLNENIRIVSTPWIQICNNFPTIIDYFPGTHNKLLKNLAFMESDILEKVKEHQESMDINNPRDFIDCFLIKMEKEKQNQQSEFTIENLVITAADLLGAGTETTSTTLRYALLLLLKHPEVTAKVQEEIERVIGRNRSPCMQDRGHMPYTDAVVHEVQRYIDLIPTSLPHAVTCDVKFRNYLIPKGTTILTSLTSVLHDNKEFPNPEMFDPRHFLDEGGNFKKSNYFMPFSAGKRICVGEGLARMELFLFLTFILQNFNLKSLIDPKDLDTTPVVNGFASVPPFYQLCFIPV
CYP2C19 inhib: blockers of cytochrome P450 2C19 activity – biochemical, luminescence, ADME assay, primary screen; CYP2C19 Supersomes, luciferin-H EGE luminescence, 30 min; AID 778, 2007; inhibition, % at 5 µM; actives 21% (n = 96,000); P33261;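 active = CYP2C19 inhibition above a set limit at 5 µM in the primary screen, cut at about 50% in these data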
CYP2C9 activ: human CYP2C9 activators, primary screen, biochemical, luminescence; Cytochrome P450 2C9 (Homo sapiens), P11712; recombinant CYP2C9, luciferin-H conversion; active compounds read high; factor 1 = untreated enzyme, 0 = blocked; activation factor at 5 µM; actives 1.4% (n = 96,000); AID 1024, 2008;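 active = activation factor of 2 or more for CYP2C9 at a 5 µM dose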
CYP2C9 inhib: blockers of cytochrome P450 2C9 activity – biochemical, luminescence, ADME assay, primary screen; inhibition, % at 5 µM; actives 20% (n = 96,000); P11712; AID 777, 2007; CYP2C9 Supersomes, luciferin-H conversion;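 active = blocking of liver enzyme CYP2C9 beyond about 50% at 5 µM, limit read from the data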
Cav32 inh: Cav3.2 calcium influx blockers – cell-based, Fluo-4 calcium fluorescence, FDSS, MLSMR library, primary screen; Voltage-dependent T-type calcium channel subunit alpha-1H (Homo sapiens), O95180; Cav3.2-expressing cells; active compounds read low; B-score at 10 µM; actives 4% (n = 100,000); AID 449739, 2010;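 active = single-dose well whose peak fluorescence ratio is a statistical outlier from its plate by either plate-standardised score or position-corrected B-score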
Large screens that a line does not name were inactive. Compounds with a hit are over-represented: about 27% of the library has one in this group of screens.

CCn1cc(/C=N/NS(=O)(=O)c2ccc(C)cc2)c(C)n1	CYP2C19 inhib 88, CYP2C9 inhib 83 (no result: Cav32 inh)
COc1cc(C(=O)N2c3ccccc3CC2C)cc(OC)c1OC (stereo not drawn)	none
CCNC(=O)CN1C(=O)NC2(CCCc3cc(OC)ccc32)C1=O (stereo not drawn)	none
COC(=O)C(NC(C)=O)(Nc1nc2ccc(S(C)(=O)=O)cc2s1)C(F)(F)F (stereo not drawn)	CYP2C9 inhib 64
CC1(O)c2ccccc2C(=O)N1CCc1ccccc1F (stereo not drawn)	CYP2C19 inhib 96
Cc1cc(C)cc(NC(=O)c2nnn(Cc3cc(C)ccc3C)c2N)c1	CYP2C9 inhib 68.5
Cc1cccc(NC(=S)NNC(=O)c2csc3c2CCC(C)C3)c1 (stereo not drawn)	none
CCOCCCNC(=O)Cc1c(C(=O)O)[nH]c2ccc(Cl)cc12	none (no result: CYP2C19 act, CYP2C19 inhib, CYP2C9 activ, CYP2C9 inhib)
O=C(O)CCC(=O)N1CCc2cc(S(=O)(=O)N3CC=C(c4ccccc4)CC3)ccc21	none
COc1c2c(nc3occc13)C(CC=C(C)C)(OC)C(O)CC2 (stereo not drawn)	none (no result: CYP2C19 act, CYP2C19 inhib, CYP2C9 activ, CYP2C9 inhib)
CCOC(=O)C1=C(C)C(c2ccc(OC)cc2)NC(=S)N1 (stereo not drawn)	CYP2C19 inhib 59, CYP2C9 inhib 82
COc1ccc(C(=O)OCC(=O)c2ccccc2)cc1S(=O)(=O)N1CCOCC1	CYP2C19 inhib 77.7, CYP2C9 inhib 55.7
NC(=O)[C@@H]1CCCNc2c(I)cc([N+](=O)[O-])cc2C(=O)N[C@@H](CCC(=O)O)C(=O)N[C@@H](CO)C(=O)N1	none (no result: CYP2C19 act, CYP2C19 inhib, CYP2C9 activ, CYP2C9 inhib)
Cc1cc(NS(=O)(=O)c2ccc(N)cc2)no1	none (no result: CYP2C19 act, CYP2C19 inhib, CYP2C9 activ, CYP2C9 inhib)
CC(NC(=O)Cc1ccsc1)c1ccc(S(N)(=O)=O)cc1 (stereo not drawn)	none
COc1ccc(CSc2nnc3n(C)c(=O)c4c5c(sc4n23)CCCC5)cc1	none (no result: Cav32 inh)
CCOc1cc(NS(=O)(=O)c2ccc(OC)cc2)c(OCC)cc1NC(=O)c1ccco1	none (no result: CYP2C19 act, CYP2C19 inhib, CYP2C9 activ, CYP2C9 inhib)
N#CCCN1CCn2c1nc1ccccc12	none
Cc1cc(S(=O)(=O)Nc2ccc3ccccc3c2)c(C)s1	CYP2C19 inhib 93, CYP2C9 inhib 64
Cc1ccc(CN2C(=O)CCC2C(=O)NCc2cccnc2)cc1 (stereo not drawn)	none
COC(=O)CN(c1nc(C)c(Br)c(OC)n1)S(=O)(=O)c1ccc(C)cc1	CYP2C19 inhib 90, CYP2C9 inhib 89, Cav32 inh -5.5
O=C(CSCCNS(=O)(=O)c1ccccc1)Nc1ccccc1	CYP2C19 inhib 92
CCOC(=O)N=S(=O)(Oc1ccc([N+](=O)[O-])cc1)c1ccccc1 (stereo not drawn)	CYP2C19 inhib 77.8
Cc1ccc(C)c(S(=O)(=O)N2CCN(CC(=O)NC(=O)NCc3ccccc3)CC2)c1	CYP2C9 activ 2.2
O=C(c1cn(CC(=O)N2CCCCC2)c2ccccc12)C1CC1	CYP2C19 inhib 51.9
CCCC1C(C#N)=C(N)Oc2n[nH]c(C(C)(C)C)c21 (stereo not drawn)	CYP2C19 inhib 93, CYP2C9 inhib 70
CCOC(=O)c1sc(NC(=O)C2C3C=CC(C3)C2C(=O)O)nc1C (stereo not drawn)	none
C=CCc1c(C)nc(SC)nc1Nc1ccc(C(=O)O)cc1	none
CCOc1cccc2c1OC1(C)CC2NC(=O)N1c1cccc(Cl)c1 (stereo not drawn)	none
Cc1coc(C)c1C(=O)CC1(O)C(=O)Nc2cc(Cl)cc(Cl)c21 (stereo not drawn)	CYP2C19 inhib 59.1
O=C(Cn1cc2c(n1)CCCC2)NCCCN1CCN(c2ccccc2F)CC1	none
COC(=O)CNC(=O)c1c(C)cc(=O)oc1C	none
N#CC1=C(N)Oc2cc(O)ccc2C1c1ccncc1 (stereo not drawn)	CYP2C19 inhib 84.3, CYP2C9 inhib 92.5, Cav32 inh -4.64
COC(=O)[C@@H](NC(=O)NCc1ccccc1Cl)C(C)C	none
C/C=C/c1ccc(OCCCNCC(C)O)c(OC)c1 (stereo not drawn)	none
O=C(Cn1cnc2ccccc2c1=O)N1CCN(Cc2ccc3c(c2)OCO3)CC1	none (no result: Cav32 inh)
O=C(Nc1ccccn1)C(=O)N1CCCCC1	none (no result: CYP2C19 act, CYP2C19 inhib, CYP2C9 activ, CYP2C9 inhib)
Cc1ccc2c(C)[nH]c(=O)cc2c1	none
O=C(NC1=NCCS1)c1cccc(S(=O)(=O)N2CCCCC2)c1	none (no result: Cav32 inh)
O=C(NCC1CCCO1)C1CCN(S(=O)(=O)c2cccc3cccnc23)CC1 (stereo not drawn)	none
COc1cc2c(cc1NC(=O)CSc1ccc(C)cc1)oc1ccccc12	none
CCN(CC)C(=O)C1CCCN(c2ccc([N+](=O)[O-])cc2/C=N/NC(=O)c2cccc(O)c2)C1 (stereo not drawn)	CYP2C19 inhib 89.2, CYP2C9 inhib 93.2
COc1ccc(Cc2nnc(NC(=O)c3cccs3)s2)cc1	CYP2C9 inhib 69
O=C1CC(c2ccccc2)NC(=O)N1 (stereo not drawn)	none
O=C(NCc1ccc2c(c1)OCO2)C1CCCN(S(=O)(=O)c2cccc3nonc23)C1 (stereo not drawn)	CYP2C9 inhib 63.8
CCn1c(COc2ccc(Cl)cc2)nnc1SCC(=O)Nc1ccc2c(c1)OCCO2	none
CC(=O)c1cccc(NC(=O)N2CCCC2C(=O)Nc2cccc(C)c2C)c1 (stereo not drawn)	CYP2C19 inhib 89.8, CYP2C9 inhib 87.8
C=CCCCCCCCC(=O)OC	none (no result: CYP2C19 act, CYP2C19 inhib, CYP2C9 activ, CYP2C9 inhib)
CCOC(=O)c1c(CN2CCN(Cc3ccccc3)CC2)n(C)c2cc(Br)c(OC)cc12	Cav32 inh -6.97
CCCCC(NC(C)=O)c1nc2ccccc2n1CCCC (stereo not drawn)	none (no result: Cav32 inh)
O=C1CC(c2cccc(Cl)c2)CC(O)=C1C=NCCCO (stereo not drawn)	CYP2C9 activ 2.7
Cc1ccc(-c2nnn(CC(=O)N(c3ccccc3F)C(C(=O)NC3CCCC3)c3ccco3)n2)o1 (stereo not drawn)	none
Cc1cccc(C)c1NC(=S)NN(Cc1ccccc1)c1ccccc1	none
CC1CCN(CCCCOc2ccc([N+](=O)[O-])cc2)CC1	none (no result: Cav32 inh)
CC(=O)Cc1nsc(Nc2ccc3c(c2)OCCO3)n1	CYP2C9 inhib 72.0
COC(=O)c1ccc(CSc2nccn2C)cc1	CYP2C19 inhib 65
CCOc1ccccc1N(C(=O)c1ccco1)C(C(=O)NC1CCCC1)c1cccnc1 (stereo not drawn)	CYP2C19 inhib 56
O=C(NNC(=O)c1cc(OCC(F)(F)F)ccc1OCC(F)(F)F)c1cccc(C(F)(F)F)c1	Cav32 inh -9
Cc1onc(-c2c(F)cccc2Cl)c1C(=O)Nc1nnc(C2CC2)s1	CYP2C19 inhib 62, CYP2C9 inhib 63
O=C(COc1ncnc2scc(-c3ccc(Cl)cc3)c12)NCc1ccco1	none
COc1ccc(NC(=O)O/N=C2/CCCc3ccc(OC)cc32)cc1	CYP2C9 inhib 62
COc1ccc(N(C)C2=NS(=O)(=O)c3ccccc32)cc1	CYP2C19 inhib 72
O=[N+]([O-])c1cc(C(F)(F)F)ccc1N1CCN(S(=O)(=O)c2ccc3ccccc3c2)CC1	CYP2C19 inhib 58
C/C(=N\NC(=O)c1ccccc1O)C1C(=O)c2ccccc2C1=O	CYP2C9 inhib 90, Cav32 inh -7.2
CS(=O)(=O)N(CC(=O)Nc1ccc2c(c1)OCO2)Cc1ccccc1	CYP2C19 inhib 70
CCOc1cc(S(=O)(=O)Nc2ccc(CC)cc2)ccc1Cl	CYP2C9 inhib 80.1
O=C(N/C=N/OCc1ccc(Cl)cc1Cl)NOCc1ncc(C(F)(F)F)cc1Cl	CYP2C19 inhib 96.9, CYP2C9 inhib 85.8
Clc1ccc(-n2nnnc2-c2ccccc2)cc1	CYP2C19 inhib 97.7, CYP2C9 inhib 61.4
Cc1nnc(SCC(=O)Nc2ccccc2)n1CCc1ccccc1	none
